40 molecules from PubChem BioAssay (NCATS) can be followed below.

Inconclusive results are not listed. Entries that show only a call come without a potency. Active and inactive are the calls of the source. The call rests on the fitted dose curve; in most records, active means well fitted inhibition curve with a large enough effect; inconclusive means small, poorly fitted or top-dose-only effect; inactive means flat fitted curve, though single readings scatter.

In this assay the target is Calcium and integrin-binding protein 1 (Homo sapiens) (UniProt Q99828). Nature of the assay: Primary qHTS for Identification of Calcium Integrin Binding Protein 1 (CIB1) Competitor (AID 1508620). Further: top concentration of the series differs between compounds. The note with it: CIB1-GST / FITC-alphaIIb peptide fluorescence polarization; series mostly up to 114 µM. The method in brief: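 Fluorescence polarization competition: GST-tagged CIB1 (1 uM final) preincubated with compound 15 min at room temperature, then FITC-labelled alphaIIb peptide (100 nM final) added. After 15 min at room temperature, polarization read at Ex 480/Em 540.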
Sequence of Calcium and integrin-binding protein 1 (Homo sapiens) (Q99828 whole entry, looked up): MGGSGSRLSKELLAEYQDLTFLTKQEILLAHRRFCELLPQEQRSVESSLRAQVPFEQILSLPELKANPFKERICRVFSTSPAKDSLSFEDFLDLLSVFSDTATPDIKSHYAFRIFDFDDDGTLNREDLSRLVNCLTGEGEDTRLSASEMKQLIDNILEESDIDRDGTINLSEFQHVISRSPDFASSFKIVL
In the case of `O=C1CCCC2=C1C(c1[nH]ncc1Cl)N=C(Nc1ccccn1)N2` (stereo not given), the Potency result is “inactive”.

For the molecule `COc1ccccc1C1=Nn2c(nnc2-c2ccccc2C)SC1`, the Potency result was “inactive”.

On to `Cc1c(Cl)cccc1NS(=O)(=O)c1cc2c(cc1Cl)CCC(=O)N2`, for which the Potency result is “inactive”.

For the molecule `Cc1cc2c(s1)c1cnn(Cc3ccc(Br)cc3F)c(=O)c1n2C`, the Potency result is “inactive”.

Turning to `Cc1cccc(Cn2ncc3c4sc(C)cc4n(C)c3c2=O)c1`, the Potency result was “inactive”.

Consider `COC(=O)c1ccc(O)c2ncc(NC3CCNCC3)cc12`, for which the Potency result was “inactive”.

In the case of `COc1ccc2c(c1)Oc1nc(-c3ccc(C)cc3)nc(SCC(=O)Nc3cccc(C(=O)O)c3)c1C2`, the Potency result is “inactive”.

Take `Oc1ccc(/C=C/c2ccccc2)c2cccnc12`: the Potency result is “inactive”.

Regarding `Cc1cccc(CNc2ncnc3ccc(-c4ccccc4Cl)cc23)c1`, the Potency result is “inactive”.

For `O=C(NCCc1nc2ccccc2n1CCOc1cc(F)ccc1F)C1CCCCC1`, the Potency entry was “inactive”.

`O=C(NC(c1ccco1)c1cc(Cl)c2cccnc2c1O)c1ccc(F)c(F)c1` (stereo not given): the Potency result was “inactive”.

Take `Cc1noc(C)c1-c1ccc2ncnc(NCc3ccccc3F)c2c1`: the Potency result was “inactive”.

With `Cc1ccc(OCCn2c(CCNC(=O)c3cccc(Cl)c3)nc3ccccc32)cc1`, the Potency entry was “inactive”.

`COc1ccc(-c2no[n+]([O-])c2C#N)cc1`: the Potency entry was “inactive”.

With `COc1ccc(C2=Nn3c(nnc3-c3cccc(OC)c3OC)SC2)c(OC)c1`, the Potency entry is “inactive”.

Turning to `Cc1ccc(NS(=O)(=O)c2cccc(C(=O)O)c2)cc1C`, the Potency entry is “inactive”.

`CC(C)Nc1nc(C#N)nc(Nc2ccccc2)n1`: the Potency result was “inactive”.

Take `COc1ccc(C)cc1NC(=O)C(OC(=O)CNC(=O)c1ccccc1)c1ccccc1` (stereo not given): the Potency entry is “inactive”.

On to `O=C(/C=C/c1ccc([N+](=O)[O-])o1)Nc1cccc([S+](=O)([O-])Nc2ccccc2F)c1`, for which the Potency entry is “inactive”.

As to `O=C(Nc1nnc(-c2ccncc2)s1)Nc1cc(C(F)(F)F)ccc1F`, the Potency result was “inactive”.

As to `Cc1cnc(-c2ccccc2C(C)C)nc1NCC1CCN(c2cccnc2)C1` (stereo not given), the Potency result was “inactive”.

`O=C(Cc1nnc(CNC(=O)c2ccccc2)s1)Nc1ccc(C(F)(F)F)cc1Cl`: the Potency entry was “inactive”.

With `Fc1cccc(-c2ccc(Nc3nc(-c4ccncc4)nc4ccccc34)cc2F)c1`, the Potency entry is “inactive”.

For the molecule `COc1ccc(-c2nc3ccccc3c(=O)n2Cc2ccco2)cc1COc1ccc(NC(C)=O)cc1`, the Potency result was “inactive”.

In the case of `O=C(CNC(=O)c1cccc(Cl)c1)OC(C(=O)Nc1cc(C(F)(F)F)ccc1Cl)c1ccccc1` (stereo not given), the Potency result was “inactive”.

Take `Cn1c2ccsc2c2ncn(Cc3ccc(F)cc3)c(=O)c21`: the Potency result was “inactive”.

As to `Cc1cc(C)nc(NC(=S)N2CCN(c3cccc(Cl)c3Cl)CC2)c1`, the Potency entry was “inactive”.

For the molecule `O=C(CSc1nnc(-c2cccc(S(=O)(=O)N3CCCC3)c2)n1-c1ccccc1)Nc1ccccc1`, the Potency entry is “inactive”.

On to `O=C(O)c1cc(Br)c(O)c2ncccc12`, for which the Potency entry is “inactive”.

With `NC(=O)C1CCN(c2nc(-c3cccs3)cs2)CC1`, the Potency entry was “inactive”.

As to `O=C(CNC(=O)c1ccc2ccccc2c1)OC(C(=O)Nc1cc(C(F)(F)F)ccc1Cl)c1ccccc1` (stereo not given), the Potency result is “inactive”.

On to `N#Cc1c(-c2cccc(Cl)c2)no[n+]1[O-]`, for which the Potency entry was “inactive”.

For the molecule `CC(C)c1ccccc1-c1nc(NCc2ccc(-c3cccnc3)cc2)c2[nH]cnc2n1`, the Potency result is “inactive”.

Consider `Cc1cc(C)nc(NC(=S)N2CCN(Cc3cccc4ccccc34)CC2)c1`, for which the Potency entry is “inactive”.

In the case of `C=CCNc1nnc(-c2cccc3ccccc23)o1`, the Potency entry is “inactive”.

Consider `CC(C)(C)OC(=O)N1CCN(c2ccc(NCc3ncc(-c4ccc(C#N)cc4)o3)cc2)CC1`, for which the Potency result is “inactive”.

As to `Nc1nnc(-c2ccc3ccccc3c2)o1`, the Potency entry was “inactive”.

As for `Cc1ccc(CNc2ccc(N3CCNCC3)cc2)cc1`, the Potency result was “inactive”.

Take `Cc1cc(C)nc(NC(=S)N2CCN(c3ccc4ccccc4n3)CC2)c1`: the Potency entry is “inactive”.

On to `O=S(=O)(c1ccc2c(c1)OCCO2)N1CCN(S(=O)(=O)c2cccc[n+]2[O-])CC1`, for which the Potency result is “inactive”.
